Whole data set: some 1,200 compounds, median “% viability” near 1, cut for the lowest 2% near 0.27. The entries come from a sample that favours the lowest values as a whole. The numbers are fractions of the control, whatever unit the source prints.

The test system of the experiment is S. rosetta (SrEpac culture). The conditions noted are these: flow cytometry, 24 h, high-nutrient medium; 10 µM. For orientation: Flow cytometry measures light scatter and fluorescence of single cells or particles in a stream.
Turning to `CCCc1cc(-c2cncc(OCC(N)Cc3c[nH]c4ccccc34)c2)cc2c(C)n[nH]c12` (stereo not shown) [KMS_217], the “% viability” value was found to be 0.

The values above are taken from article PMC11984502, “A stress-responsive p38 signaling axis in choanoflagellates” (RSC Chemical Biology, 2025).
